GPR151 activ: human GPR151 activation; Q8TDV0; PathHunter beta-arrestin GPR151 cells, luminescence; activation, % at 11.2 µM; hit rate 1% among 650,000; AID 1508602; in the data active = activation above about 4.9%
MITF inh: human MITF inhibition, primary screen | hit rate 0.91% among 650,000 | O75030 | AlphaScreen MITF homodimerization, bead proximity signal | AID 1259374 | inhibition, % at 2.6 µM; in the data active = inhibition above about 50%
FBW7 activator: human FBW7 E3 ligase activation, primary screen | hit rate 0.13% among 650,000 | Q969H0 | AID 1259310 | normalized activity (activation), % at 26.1 µM | AlphaScreen FBW7–phospho-cyclin E peptide binding, activator screen; in the data active = normalized activity above about 1.9%;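 note: purified mutant Fbw7 with reduced substrate affinity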
Target sequence (Q969H0 whole entry, looked up): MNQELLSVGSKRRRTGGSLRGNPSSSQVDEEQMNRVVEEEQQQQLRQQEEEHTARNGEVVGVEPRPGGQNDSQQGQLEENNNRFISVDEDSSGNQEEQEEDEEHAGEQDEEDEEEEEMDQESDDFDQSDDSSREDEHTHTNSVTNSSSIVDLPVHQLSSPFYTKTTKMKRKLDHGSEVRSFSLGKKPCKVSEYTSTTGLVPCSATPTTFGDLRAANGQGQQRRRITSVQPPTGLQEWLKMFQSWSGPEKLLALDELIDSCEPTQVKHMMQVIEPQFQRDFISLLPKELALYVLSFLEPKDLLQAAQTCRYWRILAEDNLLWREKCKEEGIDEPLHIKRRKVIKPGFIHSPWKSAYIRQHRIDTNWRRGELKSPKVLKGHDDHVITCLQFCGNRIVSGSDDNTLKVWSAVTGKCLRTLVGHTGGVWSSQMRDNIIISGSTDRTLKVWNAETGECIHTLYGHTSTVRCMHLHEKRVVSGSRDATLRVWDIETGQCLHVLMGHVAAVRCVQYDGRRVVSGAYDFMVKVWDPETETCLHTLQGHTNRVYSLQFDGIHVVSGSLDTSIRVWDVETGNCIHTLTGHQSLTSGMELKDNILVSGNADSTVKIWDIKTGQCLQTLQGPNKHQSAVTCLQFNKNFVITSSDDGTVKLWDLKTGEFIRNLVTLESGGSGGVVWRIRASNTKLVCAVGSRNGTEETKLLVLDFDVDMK
TEAD-YAP inh: TEAD-YAP interaction inhibition | hit rate 1.4% among 640,000 | inhibition, % at 9.12 µM | HEK-TIYL cells, TEAD-Gal4/YAP UAS-luciferase luminescence; in the data active = inhibition above about 32%
Hits are given with their value; i = inactive; nt = no result shown. A selection: hits, their analogues and other compounds. The true share with any hit is near 3.5%.

SMILES | GPR151 activ | MITF inh | FBW7 activator | TEAD-YAP inh
Cc1ccc(-n2ncc3c(NC(C)(C)C)ncnc32)cc1 | i | i | i | 49
CCOc1ccc(NC(=O)Cn2cc(C(=O)c3ccccc3)c(=O)c3cc(Cl)ccc32)cc1 | i | i | 2.7 | i
Nc1ncc(-c2ccccc2)nc1N1CCC(C(=O)O)CC1 | i | i | i | i
COc1cc(CNCCCN(C)C)ccc1OCc1ccc(F)cc1Cl | i | i | i | 34
COc1ccc(C2Nc3ccccc3NC3=C2C(=O)NC3)cc1 (centres undefined) | i | i | i | i
Cc1ccc(COc2ccccc2/C=C2/C(=O)ON=C2c2ccccc2)cc1 | i | 54 | i | i
CCOc1ccc(Nc2nc(C3(C)CC(CC(C)C)C(=O)O3)cs2)cc1 (centres undefined) | i | i | i | i
CC1CCCN(c2ncnc3c2cnn3-c2ccccc2)C1 (centres undefined) | i | i | i | 84
Cc1nc(-c2ccccc2)nc2[nH]c(-c3ccccc3)cc(=O)c12 | i | i | i | i
CC(c1ccc([N+](=O)[O-])cc1)c1nc(-c2ccccn2)no1 (centres undefined) | i | i | i | 67.0
CC1(C)OC(=O)C(=CNc2cc([N+](=O)[O-])ccc2F)C(=O)O1 | i | i | i | i
CCOC(=O)c1[nH]c(C)c(C(=O)N(CC(C)C)CC(C)C)c1C | i | i | i | i
CC(C)C[C@H]1NC(=O)[C@H]2CN(C(=O)c3cc(Cl)cc(Cl)c3)CCN2C1=O | i | i | i | i
Cc1cnc(Nc2ccc(-n3cnc(N4CCOCC4)n3)cc2)cc1Nc1ccccc1C(N)=O | i | i | i | 82
CC(CS(=O)(=O)c1ccc2ccccc2c1)N1CCCCC1 (centres undefined) | i | i | i | 33
CCOc1ccccc1NC(=O)c1cc(S(=O)(=O)NCCC2=CCCCC2)ccc1F | i | i | i | i
FC(F)(F)c1ccc(-c2cnnc(N3CCSCC3)n2)cc1 | i | i | i | i
Cc1[nH]ncc1-c1ccc(NC(=O)C2COc3ccccc3C2)cc1 (centres undefined) | i | i | i | 41
NC(=O)c1ccccc1N=Cc1ccccc1Cl | i | i | i | i
Nc1n[nH]c2c(Br)cc(NC(=O)C3COc4ccccc4O3)cc12 (centres undefined) | i | i | i | i
O=C(CSc1nc2ccccc2s1)Nc1ccc2nc(SCC(=O)N3CCOCC3)sc2c1 | i | i | i | i
CCCOC(=O)c1ccc(NC(=O)CSc2ccccc2)cc1 | i | i | i | i
Cc1cc(/C=C(\C#N)C(=O)N2CCOCC2)c(C)n1-c1ccccc1 | i | i | i | 71
CCOc1cc(/C=C2\SC(N)=NC2=O)ccc1OC(=O)c1cccs1 | i | i | i | 35.0
COc1ccc(C(=O)Oc2cccc(F)c2)c(OC)c1 | i | i | i | i
SMILES | GPR151 activ | MITF inh | FBW7 activator | TEAD-YAP inh
O=C(c1ccco1)N1CCN(c2ncc(-c3ccc(CO)cc3)n3ccnc23)CC1 | i | i | 4.8 | 38.8
COc1cc(Nc2nc(NCCCN3CCCC3=O)c3ncn(-c4ccccc4)c3n2)cc(OC)c1OC | i | i | i | 48.7
CC(=O)c1c(Nc2ccc(C)cc2C)oc(C)cc1=O | i | i | i | i
O=C(Nc1ccc(N2CCCN(C(=O)C3CC3)CC2)cc1)c1ccc(-n2cccc2)cc1 | i | i | i | 32.6
COC(=O)C(CCCCNC(=O)c1ccccc1)NC(=O)c1ccccc1 (centres undefined) | i | i | i | i
CC(=O)OC1c2ccccc2NC(c2ccccc2)C1(C)C (centres undefined) | i | i | i | i
CCCCOC(=O)c1sc2nc3c(c(-c4ccco4)c2c1N)CCCC3 | i | i | i | i
CCC[C@@H]1NC(=O)[C@@H]2C[C@H](NC(=O)c3ccc4ccccc4c3)CN2C1=O | i | i | i | i
CC1(C)C(=O)NCCN1C(=O)c1ccc(C(=O)c2ccccc2)cc1 | i | i | i | 38.6
Cc1nc(-c2ccc3cnc(Nc4ccc(-n5cnc(N6CCOCC6)n5)cc4)nc3c2)n[nH]1 | i | i | i | i
Oc1c(C(Nc2nccs2)c2cccnc2)ccc2cccnc12 (centres undefined) | i | 89 | i | 67
COc1ccccc1/C=C/c1nn2c(COc3ccccc3)nnc2s1 | i | i | i | i
CS(=O)(=O)N(CC(=O)Nc1ccc(Cl)cc1)c1ccc(F)cc1 | i | i | i | i
Cc1noc(C)c1COC(=O)c1ccccc1I | i | i | i | i
CCC1=C[C@H]2CN(C1)Cc1c([nH]c3ccccc13)[C@@](C(=O)OC)(c1cc3c(cc1OC)N(C)[C@H]1[C@@](O)(C(=O)OC)[C@H](OC(C)=O)[C@]4(CC)C=CCN5CC[C@]31[C@@H]54)C2 | i | i | i | 56
COc1ccc(C=O)cc1COc1ccccc1F | i | i | 2.1 | i
Cc1cc(C)n(Cc2ccc(C(=O)N/N=C/c3ccc(O)cc3O)cc2)n1 | i | i | i | 61
CCc1c(C)c(C#N)c2nc3ccccc3n2c1N1CCN(Cc2ccc(OC)c(F)c2)CC1 | i | i | i | i
Cc1cc(C(F)(F)F)nc(SCC(=O)Nc2ccc(F)cc2F)n1 | i | i | i | i
CC(C)(C)c1ccc(C(=O)O/N=C(\N)c2ccccc2)cc1 | i | i | i | 85.8
COc1cc(-c2cnn3ccc(Nc4cc(OC)c(OC)c(OC)c4)nc23)ccc1O | i | i | i | 71.0
Cc1noc(C)c1-c1nc(NCc2nc3ccccc3[nH]2)c2ncn(C(C)C)c2n1 | i | i | i | 49
Cc1ccc(N(CC(=O)NCc2ccco2)C(=O)CCC(=O)Nc2ccccn2)cc1 | i | i | i | i
COc1ccc(/C=N/Nc2ncnc3nc[nH]c23)c(OC)c1 | i | i | i | 38
CN1C(=O)C2(c3cc(Br)ccc31)N1CC3(C)CN2CC(C)(C1)C3=O (centres undefined) | i | i | i | i
SMILES | GPR151 activ | MITF inh | FBW7 activator | TEAD-YAP inh
CCOc1ccccc1-c1cc(C(=O)N/N=C(/C)c2ccccc2)[nH]n1 | i | i | i | 50
COc1ccccc1C1CC(=O)c2c(ccc3ccccc23)N1 (centres undefined) | i | i | i | 61
COc1ccc(CN2CCN(Cc3ccc(OC)c(OC)c3)CC2)cc1OC | i | i | i | i
O=Cc1cccc(-c2ccc(N3CCOCC3)nc2)c1 | i | i | i | 47
CCCCCCCC(=O)N/N=C/c1cccc(OC)c1OC | i | i | i | i
CC(=O)Oc1ccc(-c2nc3ccc(C)cc3s2)cc1 | i | i | i | 97.9
O=C(NCCn1cc(SCC(=O)N2CCOCC2)c2ccccc21)c1ccc(F)cc1 | i | i | i | 32.0
CCOc1ccccc1-n1nnc(-c2nc(-c3ccc(Cl)cc3)no2)c1N | i | i | i | i
Cc1ccccc1OCC(=O)N/N=C/c1ccc(F)cc1 | i | i | i | i
CC1=NOC(=O)/C1=C/c1ccccc1OS(=O)(=O)c1ccc(C)cc1 | i | 70.2 | i | i
COc1ccc(CN2CCC(N3CCCCC3)CC2)cc1OC | i | i | i | i
CC(=O)c1ccc(Nc2ccc(-c3ccccc3F)nn2)cc1 | i | i | i | 57
CC[n+]1c(/C=C2\Sc3ccccc3N2C)ccc2ccc(C)cc21 | i | i | i | 77.2
CCOc1ccccc1N1CCN(C(=O)C2CCN(Cc3ccccc3O)CC2)CC1 | i | 62.0 | i | i
O=C(c1ccncc1)N1CCN(Cc2cccc(Oc3ccccc3)c2)CC1 | i | i | i | i
COc1ccccc1C(=O)Nc1nnc(-c2ccccc2C)s1 | i | i | i | i

Assay outcomes: PubChem, The Scripps Research Institute Molecular Screening Center
